Screens: PubChem BioAssay, National Center for Advancing Translational Sciences (NCATS)
VDR inhibitor: blocks the human vitamin D receptor; VDR-SRC2-3 peptide fluorescence polarization, 2 h; Potency, µM, without a hit: max response, negative = inhibition, most hits filed as inhibitors; AID 504847; hit rate 0.93% among 400,000; P11473
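Measured by FP: displacement of SRC2-3 coactivator peptide from VDR by library compounds, following a two-hour ambient incubation.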
PLK1 PBD block: inhibitors of human PLK1 polo-box domain binding | Potency, µM, inactives show max response, negative = inhibition, usual class: inhibitors | Plk1 PBD binding of FITC phosphopeptide, fluorescence polarization | AID 720504 | P53350 | hit rate 2.8% among 360,000; further: series mostly up to about 57 µM; nearly all actives have a fitted effect of over 65% in size
Target sequence (P53350 whole entry, looked up, the tested form may be a part): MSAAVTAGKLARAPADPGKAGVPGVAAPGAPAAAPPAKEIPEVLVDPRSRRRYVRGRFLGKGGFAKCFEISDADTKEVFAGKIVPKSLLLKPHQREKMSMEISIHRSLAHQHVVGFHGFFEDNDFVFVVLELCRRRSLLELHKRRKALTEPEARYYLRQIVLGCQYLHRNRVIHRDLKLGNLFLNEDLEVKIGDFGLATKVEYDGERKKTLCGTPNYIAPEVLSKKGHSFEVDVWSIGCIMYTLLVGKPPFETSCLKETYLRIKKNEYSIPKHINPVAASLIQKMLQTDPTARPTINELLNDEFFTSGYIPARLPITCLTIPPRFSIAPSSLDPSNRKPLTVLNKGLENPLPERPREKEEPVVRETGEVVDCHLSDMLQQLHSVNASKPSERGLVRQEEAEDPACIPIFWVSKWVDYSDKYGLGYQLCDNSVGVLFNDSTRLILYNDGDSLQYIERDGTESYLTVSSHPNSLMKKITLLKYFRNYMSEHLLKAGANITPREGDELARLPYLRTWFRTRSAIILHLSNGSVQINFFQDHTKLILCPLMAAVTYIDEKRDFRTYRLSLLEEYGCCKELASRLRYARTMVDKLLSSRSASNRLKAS
GCN5L2 inh: blocks human GCN5L2 histone acetyltransferase. Q92830. GCN5L2 HAT assay, ThioGlo1 CoA-SH fluorescence. Potency, µM (highest dose often 58.9 µM), for the others: at the top dose activity change, negative = inhibition, actives largely listed as inhibitors. hit rate 0.21% among 390,000. AID 504327
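Enzyme at 20nM final was mixed with library compounds for 15 min at room temperature. Peptide H3(1-25) at 75uM, acetyl-CoA at 70uM and ThioGlo1 at 50uM were then added. Plates were read immediately and after 20 min (Ex340nm/Em540nm).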
TDP1 cell noCPT: qHTS for Inhibitors of human tyrosyl-DNA phosphodiesterase 1 (TDP1): qHTS in cells in absence of CPT. DT40 Tdp1-/- hTDP1 cells, no CPT, ATP luminescence, 48 h. Potency, µM (top dose mostly 46.2 µM), without a hit: at the top dose activity change, negative = growth inhibition, usual class: inhibitors. hit rate 15% among 420,000. AID 686978, 2013; further: nearly all actives have a fitted effect of over 55% in size
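A cellular qHTS used chicken DT40 cells lacking endogenous Tdp1 but carrying stably transfected human TDP1. Compounds were applied without camptothecin, and cell growth kinetics were judged by ATP-dependent luminescence after ≥48 hr.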
TDP1 inh: TDP1 (human) enzyme inhibition | Q9NUW8 | recombinant TDP1, AlphaScreen DNA substrate cleavage | Potency, µM (top dose mostly 130 µM), inactives show top-dose activity change, negative = inhibition, usual class: inhibitors | hit rate 0.28% among 350,000; further: nearly all actives have a fitted effect of over 40% in size
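Compounds were preincubated with Tdp1 (1 nM final) for 15 min at room temperature before substrate (15 nM final) started a 5 min reaction; beads (10 ug/ml final) were then added for 10 min before AlphaScreen detection.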
DT40 TDP1 CPT: growth inhibition of DT40 Tdp1-/-;hTDP1 cells with camptothecin (screen for TDP1 inhibitors); Potency, µM (titrated, usually from 46.2 µM), without a hit: at the top dose activity change, negative = growth inhibition, most hits filed as inhibitors; chicken DT40 Tdp1-/-;hTDP1 cells + 20 nM CPT, ATP luminescence, 48 h; hit rate 12% among 420,000; further: nearly all actives have a fitted effect of over 55% in size
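Chicken DT40 Tdp1-/- cells stably complemented with human TDP1 were seeded at 400 cells/well in medium containing 20 nM camptothecin, exposed to pin-transferred compounds, and grown at 37 °C for at least 48 hr. Viability was read as ATP luminescence.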
Active calls of the source: *; ? = inconclusive; · = not tested or not shown; [ ] = another dose, or the depositor's remark. The list is not random: actives were taken first. Their share in the collection is about 18%. The call rests on the fitted dose curve; in most records, active means well fitted curve in the direction sought with a large enough effect; inconclusive means small, poorly fitted or top-dose-only effect, or another doubt; inactive means no such curve, though single readings can be large; an effect the other way counts as inactive or inconclusive. On the % scale 0 is the no-effect control and ±100 the full control effect; potency means the concentration at half of the fitted maximal effect.

SMILES	VDR inhibitor	PLK1 PBD block	GCN5L2 inh	TDP1 cell noCPT	TDP1 inh	DT40 TDP1 CPT
Cc1nc(N2CCCC2)c2c(C(=O)Nc3ccc(C)c(Cl)c3)c(C)oc2n1	8%	·	21%	?	2%	?
COc1cc2nc(N3CCCCC3)nc(NC3CC3)c2cc1OC	·	·	·	16µM*	·	13µM*
COc1ccc(CN2C(=O)CSCC2(C)C(=O)NCc2ccccc2)cc1OC (stereo not given)	·	-7%	·	?	·	4%
CN(C)C(=O)c1ccc(-c2nc(Nc3ccccc3)c3ccccc3n2)cc1	40µM*	·	?	16µM*	·	?
COc1ccc2nc(NC(=O)c3ccccc3C(=O)O)sc2c1	-20%	-7%	-29%	2%	·	-2%
Cc1cc(C)c(Cn2c3ccccc3c3cnn(CC(=O)NCCC4=CCCCC4)c(=O)c32)c(C)c1	9%	·	-7%	16µM*	5%	21µM*
Cc1cc(Br)ccc1SCC(=O)OCC(=O)c1c(N)n(C)c(=O)n(C)c1=O	6%	-1%	-2%	-14%	5%	-21%
CC1CC(C)CN(S(=O)(=O)c2ccc(C(=O)N(c3ccccn3)C3CCCCC3)cc2)C1 (stereo not given)	-5%	-6%	-11%	16µM*	0%	?
CC(O)(Cc1cccnc1)c1cccs1 (stereo not given)	-2%	5%	·	0%	·	9%
COc1cc(NC(=O)C2CCC(CNS(=O)(=O)c3csc(C(N)=O)c3)CC2)cc(OC)c1 (stereo not given)	0%	-7%	-7%	?	1%	-10%
Cc1ccc2nc(N(CCCN(C)C)C(=O)c3sc4ccccc4c3Cl)sc2c1	-10%	-11%	-7%	26µM*	6%	16µM*
O=c1[nH]c2cc3ccccc3cc2nc1-c1nnnn1Cc1ccccc1	·	-10%	·	23µM*	·	?
C=CCOc1c(Br)cc(CNCCCN2CCOCC2)cc1OC	-10%	1%	-19%	?	5%	-28%
CCN1C(=O)CC(Sc2ccccc2C(=O)O)C1=O (stereo not given)	-5%	-3%	-4%	4%	-7%	2%
c1ccc2[nH]c(CSc3nc4ccccc4s3)nc2c1	5%	-4%	-13%	15µM*	9%	?
Cc1ccc2occ(CC(=O)N(Cc3ccc(Cl)cc3)C3CCS(=O)(=O)C3)c2c1 (stereo not given)	3%	·	-8%	?	5%	?
COC(=O)/C(C#N)=C/c1c(N2CCN(c3ccccc3)CC2)nc2ccccn2c1=O	-7%	-2%	1%	-25%	·	17%
CCOc1ccc(CCN2C(=O)C(=O)N([C@@H](CC(C)C)CN3CCC[C@H]3CN3C(=O)C(=O)NC[C@@H]3Cc3ccccc3)C[C@@H]2Cc2ccc(O)cc2)cc1	·	-13%	·	?	·	?
CCN1C(=O)C(O)(C2COC(C)(C)CC2=O)c2cc(Br)ccc21 (stereo not given)	-3%	-6%	?	1.2µM*	2%	1.3µM*
CCCCCCCCCCCCCCCC(=O)OCC(NC(=O)C(Cl)Cl)C(O)c1ccc([N+](=O)[O-])cc1 (stereo not given)	18%	·	3%	·	2%	·
COc1ccc(/C=N/NC(=O)c2ccc3ccccc3c2)cc1OS(=O)(=O)c1ccc(NC(C)=O)cc1	14%	-7%	-12%	3.7µM*	2%	4.6µM*
O=C(Cn1cnc2ccccc21)N/N=C/C(Br)=C/c1ccccc1	5%	-3%	?	23µM*	1%	6.5µM*
Cc1ccc(-n2nc3c(c2NC(=O)c2cccs2)CS(=O)(=O)C3)cc1C	0%	-3%	-8%	1%	4%	-21%
Cc1cc(C)cc(-n2cnc3cc(C(=O)NC4CCCCCC4)ccc32)c1	1%	·	0%	?	5%	?
Clc1ccc(N2CCN(/N=C/c3ccncc3)CC2)cc1	-1%	-4%	-29%	?	-1%	23µM*
SMILES	VDR inhibitor	PLK1 PBD block	GCN5L2 inh	TDP1 cell noCPT	TDP1 inh	DT40 TDP1 CPT
COc1ccc(NC(=O)CNc2ccc(C#N)cc2)cc1	-11%	1%	1%	-1%	6%	0%
CCOc1ccc(Nc2ccc(N3C(=O)CCC3=O)cc2[N+](=O)[O-])cc1	12%	5%	-4%	-23%	5%	0%
CCCCn1c(-c2csc(CC)c2)n[nH]c1=S	-7%	-13%	0%	?	5%	21µM*
CCOC(=O)C1(C)CCN1C(=O)c1cc(F)ccc1C (stereo not given)	·	2%	·	-15%	·	?
CCOC(=O)C1CCN(c2c(NCc3ccc(C(=O)Nc4ccc(C)cc4)cc3)c(=O)c2=O)CC1	-6%	3%	-3%	-19%	·	-9%
COc1ccc(NC(=O)Cn2ncn3nc(-c4ccc(OC)cc4)cc3c2=O)cc1	2%	-5%	-23%	-15%	-1%	-13%
O=c1c(-c2ccccc2)nc2ccccc2n1C(c1ccccn1)c1nc2ccccc2[nH]1 (stereo not given)	·	-3%	·	9.2µM*	·	?
COc1ccc(OC)c(-c2nc3cc4ccccc4cc3nc2-c2ccccc2)c1	-12%	-11%	-18%	?	-3%	?
COC(=O)C1=C[C@@H](C(=O)OC)C2C3=C(C(=O)[C@]2(C)NC(=O)c2ccccc2)[C@H](C)n2c(=O)n(C)c(=O)n2[C@@H]3C1 (stereo not given in full)	-20%	·	·	·	8%	·
CC(=O)c1cc(-c2ccc(F)cc2)n(CC(=O)NCc2ccc(C)cc2)c1C	5%	·	-7%	8.2µM*	-2%	16µM*
O=c1[nH]c(SCc2ccccc2Cl)nc2c1CCC2	6%	-6%	1%	29µM*	7%	?
COC(=O)c1ccccc1NCC(=O)c1ccc(OC)cc1	11%	-1%	-14%	?	-4%	?
Cc1ccccc1CN1[C@H](C)[C@H](c2ccccc2)OCCS1(=O)=O	·	·	·	13µM*	·	?
CSCCC(C(=O)Nc1c(C)cccc1C)n1c(-c2ccc(-c3ccccc3)cc2)nc2ccccc21 (stereo not given)	·	3%	·	?	·	10µM*
COc1ccc(NC(=O)CNC(=O)C2CCCCC2)cc1OC	-11%	-13%	1%	?	0%	-18%
CCc1ccc(-c2nc(CS(=O)CC(=O)NCCc3ccc(C)cc3)c(C)o2)cc1 (stereo not given)	9%	·	0%	?	6%	23µM*
Cc1cc(C)c(S(=O)(=O)NCC2CCC(C(=O)NCCCN3CCC(C)CC3)CC2)c(C)c1 (stereo not given)	?	24µM*	2%	?	0%	?
O=C(CN1C(=O)NC2(CCCC2)C1=O)N1CCN(S(=O)(=O)c2cccc(C(F)(F)F)c2)CC1	2%	1%	-1%	-9%	·	9%
CNC(=S)N/N=C/c1cn(CCOc2cccc(OC)c2)c2ccccc12	-13%	0%	-12%	13µM*	8%	8.2µM*
COc1ccc(N2CCN(S(=O)(=O)CCNC(=O)Cc3ccc(Cl)cc3)CC2)cc1	14%	·	-2%	-23%	5%	3%
